For some of these results: Measured potencies and affinities stand elsewhere.

Parameters in all cases: scale not given: direction of the effect not stated beside the values
The target in experiment [1] is Protein translocase subunit SecA (Escherichia coli (strain K12)) (UniProt P10408). Kind of experiment: Assay to Identify E. coli SecA ATPase Inhibitors. The note with it: 30 µM. The class given is functional.
Experiment [2] concerns the target T1, Ubiquitin-activating enzyme e1, putative (Leishmania donovani (strain BPK282A1)) (UniProt E9BSI1).
T1 sequence (whole entry): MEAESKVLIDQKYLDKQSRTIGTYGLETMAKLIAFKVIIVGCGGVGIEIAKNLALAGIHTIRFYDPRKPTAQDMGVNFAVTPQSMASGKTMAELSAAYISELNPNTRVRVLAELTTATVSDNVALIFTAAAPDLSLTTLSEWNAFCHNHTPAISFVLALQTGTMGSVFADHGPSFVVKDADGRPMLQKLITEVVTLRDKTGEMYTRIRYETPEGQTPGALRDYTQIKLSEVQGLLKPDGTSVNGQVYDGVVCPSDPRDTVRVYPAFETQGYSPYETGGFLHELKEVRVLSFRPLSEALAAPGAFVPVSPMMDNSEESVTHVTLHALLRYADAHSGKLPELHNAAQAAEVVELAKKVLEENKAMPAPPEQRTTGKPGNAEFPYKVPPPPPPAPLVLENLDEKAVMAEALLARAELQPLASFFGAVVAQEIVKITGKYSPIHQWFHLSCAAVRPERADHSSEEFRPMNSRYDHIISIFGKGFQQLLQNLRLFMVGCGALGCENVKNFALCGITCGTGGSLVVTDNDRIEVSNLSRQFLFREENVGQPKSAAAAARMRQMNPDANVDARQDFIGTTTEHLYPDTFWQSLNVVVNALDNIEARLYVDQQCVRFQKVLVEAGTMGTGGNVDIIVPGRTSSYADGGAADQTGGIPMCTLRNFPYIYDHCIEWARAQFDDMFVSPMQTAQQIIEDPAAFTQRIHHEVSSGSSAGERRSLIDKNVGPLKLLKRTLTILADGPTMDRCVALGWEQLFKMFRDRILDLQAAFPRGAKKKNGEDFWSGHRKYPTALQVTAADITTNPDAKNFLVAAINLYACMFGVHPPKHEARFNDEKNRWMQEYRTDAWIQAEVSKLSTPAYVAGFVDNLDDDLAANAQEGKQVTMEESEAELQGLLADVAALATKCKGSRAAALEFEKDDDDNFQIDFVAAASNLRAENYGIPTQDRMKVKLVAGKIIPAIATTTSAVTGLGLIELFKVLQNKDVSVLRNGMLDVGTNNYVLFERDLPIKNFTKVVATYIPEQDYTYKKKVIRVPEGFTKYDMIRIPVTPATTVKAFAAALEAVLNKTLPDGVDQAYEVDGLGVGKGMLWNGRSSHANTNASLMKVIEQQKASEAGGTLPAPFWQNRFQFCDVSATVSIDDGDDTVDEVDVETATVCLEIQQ
In words: Leishmania donovani Ubiquitin Activating Enzyme (LdE1). The class given is functional. The note with it: 30 µM.

In experiment [3] the target is AMP-activated protein kinase, AMPK (Homo sapiens) (UniProt P54646+O43741+P54619+Q9UGJ0+Q9Y478+Q13131+Q9UGI9). In words: AMP-dependent Kinase enzyme assay. An in vitro enzyme assay that detects ADP turnover that is directly proportional to AMPK activity. This uses naive AMPK that is activated during the assay with MK-8722. The class given is functional. To be noted: 30 µM.

The target in experiment [4] is Sialic acid-binding Ig-like lectin 9 (Homo sapiens) (UniProt Q9Y336). In words: Hs-Siglec9 ALPHAscreen SOP 20170721. The note with it: 10 µM. (Alpha assays give light when donor and acceptor beads are brought close together.)
Sequence of Sialic acid-binding Ig-like lectin 9 (Homo sapiens) (Q9Y336 whole entry): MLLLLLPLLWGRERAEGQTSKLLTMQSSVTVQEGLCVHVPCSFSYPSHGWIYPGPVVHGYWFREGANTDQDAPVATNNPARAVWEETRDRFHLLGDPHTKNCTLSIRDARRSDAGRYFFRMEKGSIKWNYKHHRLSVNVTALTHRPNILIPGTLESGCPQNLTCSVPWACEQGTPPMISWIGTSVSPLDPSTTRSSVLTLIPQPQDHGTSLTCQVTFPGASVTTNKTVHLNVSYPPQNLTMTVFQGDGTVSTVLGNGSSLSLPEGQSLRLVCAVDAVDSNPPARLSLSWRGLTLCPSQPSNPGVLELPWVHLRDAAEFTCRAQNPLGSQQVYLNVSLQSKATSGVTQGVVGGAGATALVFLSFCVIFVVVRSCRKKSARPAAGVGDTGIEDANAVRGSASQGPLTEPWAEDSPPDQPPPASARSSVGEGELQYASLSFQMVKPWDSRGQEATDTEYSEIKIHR
The test system of the next experiment is Trypanosoma cruzi. Kind of experiment: Trypanosoma cruzi phosphomannomutase and mannose-1-phosphate guanylyltransferase assay. The class given is functional. To be noted: 10 µM.
Experiment [5] addresses T2, Arginase-2, mitochondrial (Homo sapiens) (UniProt P78540).
T2 sequence (whole entry): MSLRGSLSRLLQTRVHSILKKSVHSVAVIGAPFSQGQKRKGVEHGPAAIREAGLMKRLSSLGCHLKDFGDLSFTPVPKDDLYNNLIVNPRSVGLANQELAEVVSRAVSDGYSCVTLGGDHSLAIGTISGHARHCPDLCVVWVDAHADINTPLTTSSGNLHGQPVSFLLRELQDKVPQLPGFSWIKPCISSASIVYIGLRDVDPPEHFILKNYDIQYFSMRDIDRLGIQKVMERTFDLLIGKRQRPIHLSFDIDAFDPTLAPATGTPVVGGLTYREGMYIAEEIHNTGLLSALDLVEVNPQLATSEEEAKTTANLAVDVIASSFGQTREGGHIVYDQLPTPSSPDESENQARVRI
In words: in vitro enzyme assay to detect the production of urea directly proportional to the activity of Arginase II. Note: in the data most compounds retested in dose-response had high values. The class given is functional. To be noted: 33.3 µM.

Experiment [6] addresses T3, Proteasome subunit beta (Trypanosoma cruzi) (UniProt O96673).
T3 sequence (whole entry): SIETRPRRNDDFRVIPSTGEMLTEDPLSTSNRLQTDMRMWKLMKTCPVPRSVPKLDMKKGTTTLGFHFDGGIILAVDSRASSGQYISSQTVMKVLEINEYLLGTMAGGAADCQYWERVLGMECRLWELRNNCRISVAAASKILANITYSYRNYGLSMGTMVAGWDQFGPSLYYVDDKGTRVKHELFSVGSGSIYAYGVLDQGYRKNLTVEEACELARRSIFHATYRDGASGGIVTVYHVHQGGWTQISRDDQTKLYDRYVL
In words: Trypanosoma cruzi proteasome chymotrypsin-like activity (TcProtChymo) assay. Note: in the data most compounds retested in dose-response had high values. The class given is functional. The note with it: 9.37 µM.

The species named for another experiment is Homo sapiens. In words: To identify inhibition of the IFN signalling (Jak-Stat) pathway via expression of an eGFP reporter gene under the control of an IFN-stimulated response element (ISRE) containing MxA promoter. The class given is functional. The note with it: 30 µM. Background: Reporter assays use an easily measured gene product as a stand-in for the process of interest.

Experiment [7] concerns the target T4, Tyrosyl-tRNA synthetase, putative (Trypanosoma cruzi (strain CL Brener)) (UniProt Q4DSP6).
T4 sequence (whole entry): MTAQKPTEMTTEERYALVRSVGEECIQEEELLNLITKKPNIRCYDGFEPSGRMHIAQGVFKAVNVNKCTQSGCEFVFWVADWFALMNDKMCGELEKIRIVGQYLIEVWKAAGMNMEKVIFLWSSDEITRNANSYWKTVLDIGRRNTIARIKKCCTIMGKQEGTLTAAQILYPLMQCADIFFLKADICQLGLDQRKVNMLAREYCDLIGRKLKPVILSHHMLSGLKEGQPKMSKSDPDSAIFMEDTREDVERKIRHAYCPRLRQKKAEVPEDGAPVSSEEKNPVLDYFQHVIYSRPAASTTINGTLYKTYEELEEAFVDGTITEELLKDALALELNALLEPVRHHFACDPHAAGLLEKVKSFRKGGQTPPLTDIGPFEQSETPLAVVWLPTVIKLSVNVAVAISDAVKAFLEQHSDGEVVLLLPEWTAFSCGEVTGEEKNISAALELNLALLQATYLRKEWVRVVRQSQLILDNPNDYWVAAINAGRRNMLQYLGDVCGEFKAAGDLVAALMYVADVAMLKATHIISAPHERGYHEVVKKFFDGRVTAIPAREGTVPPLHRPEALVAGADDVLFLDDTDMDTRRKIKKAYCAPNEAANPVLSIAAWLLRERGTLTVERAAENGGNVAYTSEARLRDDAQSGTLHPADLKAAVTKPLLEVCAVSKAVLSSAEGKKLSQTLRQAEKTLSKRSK
Kind of experiment: Trypanosoma cruzi tyrosyl tRNA synthetase (TcYRS) _High Tyrosine SOP. Note: in the data most compounds retested in dose-response had high values. To be noted: 30 µM. The class given is functional.

The target of experiment [8] is T4, Tyrosyl-tRNA synthetase, putative (Trypanosoma cruzi (strain CL Brener)). Kind of experiment: Trypanosoma cruzi tyrosyl tRNA synthetase (TcYRS) SOP. The class given is functional. To be noted: 30 µM.
Experiment [9] addresses Chromo domain-containing protein 1 (Saccharomyces cerevisiae (strain ATCC 204508 / S288c) (Baker's yeast)) (UniProt P32657). In words: ScCHD-1 Enzyme Inhibition Assay. Note: in the data most compounds retested in dose-response had high values. The class given is functional. To be noted: 30 µM.

Sequence of Chromo domain-containing protein 1 (Saccharomyces cerevisiae (strain ATCC 204508 / S288c) (Baker's yeast)) (P32657 whole entry, the tested form may be a part): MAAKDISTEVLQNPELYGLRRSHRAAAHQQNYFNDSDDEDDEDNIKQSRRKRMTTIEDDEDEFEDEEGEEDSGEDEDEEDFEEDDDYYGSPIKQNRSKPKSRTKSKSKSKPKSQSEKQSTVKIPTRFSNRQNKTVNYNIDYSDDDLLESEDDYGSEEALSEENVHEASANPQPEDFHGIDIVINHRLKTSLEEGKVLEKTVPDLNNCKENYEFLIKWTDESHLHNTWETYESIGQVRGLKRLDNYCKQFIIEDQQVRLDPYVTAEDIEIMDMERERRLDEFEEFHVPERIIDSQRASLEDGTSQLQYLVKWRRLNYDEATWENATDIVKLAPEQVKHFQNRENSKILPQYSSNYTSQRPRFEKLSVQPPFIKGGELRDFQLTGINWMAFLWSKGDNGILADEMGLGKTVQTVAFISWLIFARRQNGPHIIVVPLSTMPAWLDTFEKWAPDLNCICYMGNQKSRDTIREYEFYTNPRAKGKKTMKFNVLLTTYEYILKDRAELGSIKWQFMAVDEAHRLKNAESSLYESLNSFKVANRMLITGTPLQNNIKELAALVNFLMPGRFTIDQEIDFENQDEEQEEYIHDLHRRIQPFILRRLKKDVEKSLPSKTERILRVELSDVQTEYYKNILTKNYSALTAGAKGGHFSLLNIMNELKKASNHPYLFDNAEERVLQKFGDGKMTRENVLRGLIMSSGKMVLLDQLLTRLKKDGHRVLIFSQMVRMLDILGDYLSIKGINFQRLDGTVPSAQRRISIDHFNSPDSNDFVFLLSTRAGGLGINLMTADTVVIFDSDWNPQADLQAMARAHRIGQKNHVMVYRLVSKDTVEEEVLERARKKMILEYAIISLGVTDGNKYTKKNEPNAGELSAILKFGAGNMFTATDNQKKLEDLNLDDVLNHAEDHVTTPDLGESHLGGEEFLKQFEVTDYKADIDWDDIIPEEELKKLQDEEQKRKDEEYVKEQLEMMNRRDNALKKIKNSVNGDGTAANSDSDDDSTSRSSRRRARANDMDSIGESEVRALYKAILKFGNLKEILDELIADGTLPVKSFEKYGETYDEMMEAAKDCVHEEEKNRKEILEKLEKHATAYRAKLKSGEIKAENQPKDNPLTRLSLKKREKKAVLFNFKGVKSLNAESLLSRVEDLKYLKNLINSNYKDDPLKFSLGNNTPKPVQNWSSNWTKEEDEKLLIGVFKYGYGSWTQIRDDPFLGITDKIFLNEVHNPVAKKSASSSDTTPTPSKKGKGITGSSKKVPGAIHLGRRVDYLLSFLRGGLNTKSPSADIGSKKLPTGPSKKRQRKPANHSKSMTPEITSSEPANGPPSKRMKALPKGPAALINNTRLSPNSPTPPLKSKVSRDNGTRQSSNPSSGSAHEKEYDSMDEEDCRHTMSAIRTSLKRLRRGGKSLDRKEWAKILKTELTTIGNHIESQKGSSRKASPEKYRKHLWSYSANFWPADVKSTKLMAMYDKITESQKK
Sequence of Protein translocase subunit SecA (Escherichia coli (strain K12)) (P10408 whole entry): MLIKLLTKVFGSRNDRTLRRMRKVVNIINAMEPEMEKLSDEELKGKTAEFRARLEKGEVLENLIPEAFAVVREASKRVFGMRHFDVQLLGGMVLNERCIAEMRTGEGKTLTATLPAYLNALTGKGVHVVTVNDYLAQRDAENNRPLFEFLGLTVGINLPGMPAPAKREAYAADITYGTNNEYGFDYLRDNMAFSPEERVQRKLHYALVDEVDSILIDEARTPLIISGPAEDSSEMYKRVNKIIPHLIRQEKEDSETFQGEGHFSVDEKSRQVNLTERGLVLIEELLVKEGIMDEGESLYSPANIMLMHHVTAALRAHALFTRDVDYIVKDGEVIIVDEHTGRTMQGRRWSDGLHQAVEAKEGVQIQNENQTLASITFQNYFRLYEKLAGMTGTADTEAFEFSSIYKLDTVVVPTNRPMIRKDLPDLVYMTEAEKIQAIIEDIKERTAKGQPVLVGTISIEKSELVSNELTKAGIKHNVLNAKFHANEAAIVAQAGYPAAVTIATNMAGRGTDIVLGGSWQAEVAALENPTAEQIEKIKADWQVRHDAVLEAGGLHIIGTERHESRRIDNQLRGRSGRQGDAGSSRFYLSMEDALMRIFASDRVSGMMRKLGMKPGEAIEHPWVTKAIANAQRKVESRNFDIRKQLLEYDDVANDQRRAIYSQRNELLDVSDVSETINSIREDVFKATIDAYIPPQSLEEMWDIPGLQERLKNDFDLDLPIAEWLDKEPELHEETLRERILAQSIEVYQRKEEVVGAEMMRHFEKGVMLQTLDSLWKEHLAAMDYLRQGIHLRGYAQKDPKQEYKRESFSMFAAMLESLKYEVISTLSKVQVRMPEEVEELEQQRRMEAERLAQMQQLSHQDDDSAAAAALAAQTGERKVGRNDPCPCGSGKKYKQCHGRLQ

On to `O=C(NCCN1CCOCC1)NCc1ncc(-c2ccccc2)o1`, for which the Percent Effect in experiment [1] is -2.93%; in experiment [2] it was 2.67%; in experiment [3] it was -6.01%; in experiment [4], 8.92%; with Trypanosoma cruzi, 7.3%; in experiment [5] it was 0%. In addition, the Percent Effect in experiment [6] is 16.6%; in the experiment listed under Homo sapiens, 19.1%; in experiment [7] it was 7.1%; in [8] it was 13.6%; in experiment [9] it was -0.412%.
`COc1ccc(Br)c(C(=O)NCCNc2ccc(C(F)(F)F)cn2)c1`: the Percent Effect was 0.559% in experiment [1]; 18.2% in [2]; 8.45% in experiment [3]; -0.542% in [4]; -1.08% with Trypanosoma cruzi; 0.21% in [5]. Further, the Percent Effect in experiment [6] is 10.9%; in the experiment listed under Homo sapiens it was -7.76%; in [7] it was 11.4%; in [8], 25.9%; in experiment [9], -25.7%.
As for `Cc1ccc(CCC(=O)N(C)CCN2CCOCC2)c(C)c1`, the Percent Effect is -0.772% in experiment [1]; -5.26% in experiment [2]; 4.45% in [3]; 4.55% in experiment [4]; -0.487% in the experiment on Trypanosoma cruzi; -7.1% in [5]. Besides, the Percent Effect in experiment [6] is 17%; in the experiment filed under Homo sapiens, -17.1%; in experiment [7] it was 6.38%; in [8], 5.2%; in experiment [9], 4.92%.
Turning to `COc1cccc(CN2CCCCCC2c2cccs2)c1O` (stereo not drawn), the Percent Effect was -0.394% in experiment [1]; 0% in experiment [2]; -1.74% in experiment [3]; -0.0415% in experiment [4]; -3.65% in the experiment with Trypanosoma cruzi; 4.52% in experiment [5]. Further, the Percent Effect in experiment [6] was 15.8%; in the experiment listed under Homo sapiens it was 21.7%; in experiment [7], -1.06%; in experiment [8], 8.97%; in experiment [9], -5.25%.
On to `CC(=O)NCC(=O)N1CCC2(CC1)CN(c1cccnc1)C(=O)CO2`, for which the Percent Effect is -1.82% in experiment [1]; 13.5% in experiment [2]; -3.23% in experiment [3]; -10.1% in experiment [4]; -3.42% in the experiment with Trypanosoma cruzi; 2.87% in experiment [5]. For the same compound, the Percent Effect in experiment [6] is 26.2%; in the experiment listed under Homo sapiens, -0.0812%; in experiment [7] it was -1.08%; in experiment [8], 10.3%; in experiment [9] it was 0.305%.
Turning to `Cc1ccc(CN2C[C@@H]3COC[C@H](C(=O)N4CCCCO4)[C@@H]3C2)o1`, the Percent Effect in [1] is -1.82%; in experiment [2], 13.3%; in experiment [3] it was 7.57%; in experiment [4], 2.5%; with Trypanosoma cruzi it was 1.57%; in [5] it was -1.17%. Moreover, the Percent Effect was 4.32% in [6]; 0.512% in the experiment listed under Homo sapiens; 7.45% in [7]; 19.2% in experiment [8]; -3.93% in experiment [9].
As for `CCn1c(C(=O)N2CCN(CC(C)O)CC2)cc2ccccc21` (stereo not drawn), the Percent Effect is -8.12% in experiment [1]; 7.79% in experiment [2]; -6.74% in experiment [3]; 7.69% in [4]; 10.1% in the experiment with Trypanosoma cruzi; -1.78% in [5]. In addition, the Percent Effect is 6.42% in experiment [6]; -0.229% in the experiment filed under Homo sapiens; 3.88% in experiment [7]; 21.9% in experiment [8]; -10.6% in experiment [9].
As to `CCN(Cc1nc2c(cnn2C)c(=O)[nH]1)c1cccc(F)c1`, the Percent Effect in [1] was -1.38%; in experiment [2], 11.4%; in experiment [3] it was 6.32%; in [4] it was 2.17%; with Trypanosoma cruzi it was -2.36%; in [5], -6.24%. For the same compound, the Percent Effect was 15.3% in [6]; 9.49% in the experiment filed under Homo sapiens; 1.04% in experiment [7]; 15.2% in [8]; -15.7% in [9].

Source of the values: ChEMBL document CHEMBL3988442, “University of Dundee, Small-Polar-MMV Screening Library” (2021).
